# An excerpt weighted towards active compounds, which were near 1.1% of everything screened.
# NCOA1 inh – inhibitors of human steroid receptor coactivator 1 (SRC1). Q15788. HEK293 GAL4-SRC1 luciferase reporter, luminescence. inhibition, % at 3.6 µM. 0.12% of 360,000 active. AID 588354;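 active = inhibition above the campaign mean plus 3 SD, with each screening campaign given its own cutoff, cut at about 60% in these data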
# GalR3 antag – human GalR3 antagonism; O60755; HEK293 GalR3-CNG cAMP membrane potential fluorescence; galR3 body fused to GalR1 C-terminus; inhibition, % at 3 µM; 0.44% of 360,000 active; AID 651719;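 active = inhibition above the screen-wide average plus 3 SD, cut at about 13% in these data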;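 also: forskolin and galanin both at EC90 stimulate the cells; cAMP rise reported by CNG channel membrane potential dye signal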
# NR5A2 inv ag – NR5A2 inverse agonism in reporter assay; O00482; HEK293T StAR-luciferase reporter, LRH-1 transfected, 24 h; inhibition, % at 3.6 µM; 0.13% of 360,000 active;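 active = inhibition above the mean inhibition of all tested compounds plus 3 SD, cut at about 73% in these data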
# SRC2 inh – human SRC2 (NCOA2) inhibition | Q15596 | HEK293 GAL4-SRC2 luciferase reporter, luminescence | inhibition, % at 9 µM | 0.17% of 370,000 active | AID 651957;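 active = inhibition above the mean inhibition of all tested compounds plus 3 SD, set per campaign, cut at about 52% in these data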
# COUP-TFII inh – blocks human COUP-TFII nuclear receptor; HEK293T NGFI-A luciferase reporter, luminescence; inhibition, % at 8.6 µM; 0.7% of 370,000 active; AID 686940;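 active = inhibition above a per-plate cutoff, mean inhibition of test wells between control levels plus 3 SD, cut at about 38% in these data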;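 also: cells cotransfected with COUP-TFII expression vector driving the NGFI-A reporter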
# Target sequence (P24468 whole entry, looked up): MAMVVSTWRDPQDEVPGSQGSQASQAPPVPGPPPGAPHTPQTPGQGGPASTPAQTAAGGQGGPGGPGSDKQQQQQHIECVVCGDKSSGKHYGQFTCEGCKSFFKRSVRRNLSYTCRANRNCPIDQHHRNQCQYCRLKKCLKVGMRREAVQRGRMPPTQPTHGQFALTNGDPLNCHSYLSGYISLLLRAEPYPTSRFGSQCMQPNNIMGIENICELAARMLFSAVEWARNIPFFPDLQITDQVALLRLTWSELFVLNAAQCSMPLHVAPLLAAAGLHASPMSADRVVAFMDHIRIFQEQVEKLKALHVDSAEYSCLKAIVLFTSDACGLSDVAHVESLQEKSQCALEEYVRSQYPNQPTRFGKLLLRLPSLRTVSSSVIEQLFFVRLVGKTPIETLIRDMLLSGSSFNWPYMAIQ
# NCOA3 inh – human NCOA3 inhibition; HEK293 GAL4-SRC3 luciferase reporter, luminescence; inhibition, % at 3.6 µM; 0.17% of 360,000 active; AID 588352;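 active = inhibition above a per-campaign cutoff, the mean of all compounds plus 3 SD, cut at about 60% in these data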;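 also: higher means less SRC3-driven luciferase light from the GAL4 reporter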
# Gal4-VP16 ctr – VP16 inhibition counter-screen for COUP-TFII; shares compounds with COUP-TFII inh; HEK293 Gal4-VP16 luciferase reporter, luminescence; inhibition, % at 8.5 µM; 25% of 2,500 active; AID 687007; in the data active = inhibition above about 13%
# NR2F2 inh conf – COUP-TFII (NR2F2) inhibition, confirmation assay | inhibition, % at 8.5 µM | 45% of 2,500 active | shares compounds with COUP-TFII inh | HEK293 NGFI-A luciferase reporter, luminescence;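 active = mean inhibition over three repeats above a set limit taken from the earlier primary screen, cut at about 38% in these data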
# Numbers stand for hits; 0 = inactive; - = no result given.
SMILES,NCOA1 inh,GalR3 antag,NR5A2 inv ag,SRC2 inh,COUP-TFII inh,NCOA3 inh,Gal4-VP16 ctr,NR2F2 inh conf
COc1ccc(/C=C/c2nc3ccccc3n2C)cc1,0,0,0,58,64,0,0,39
CCOC(=O)c1cc(-c2ccc(C)cc2)n(CCC(=O)N2CCN(c3ccccn3)CC2)c1C,0,0,0,0,39,0,0,0
c1ccc2cc3[nH]c(CNc4nc(N5CCOCC5)nc5c4ncn5-c4ccsc4)nc3cc2c1,-,-,-,-,63.3,-,0,41.7
CCCCn1c(N)c(N(CCOC)C(=O)CN2C(=O)c3ccccc3C2=O)c(=O)[nH]c1=O,0,0,0,0,0,0,-,-
O=C(CN1CCc2onc(-c3ccc(-n4cc(C5=CCCCC5)nn4)cc3)c2C1=O)N1CCOCC1,-,-,-,0,0,-,-,-
Cc1cc(C)cc(C(=O)OCCCN(C)C2CN(Cc3cn(Cc4ccccc4F)nn3)S(=O)(=O)C2)c1 (stereo not drawn),-,-,-,0,0,-,-,-
COc1cccc(OCc2cc(C(=O)N3CCC(c4ccncc4)CC3)no2)c1,0,0,0,0,49,0,0,0
N#CCC[C@@H]1CC[C@]2(CCCN(C(=O)C3CCCCC3)C2)O1,-,-,-,0,0,-,-,-
CCCN(CCC)C1=CC(=[N+]2CCCC2)CC(C)(C)C1,61,24,0,0,53,0,0,43
COC(=O)C1CN(Cc2ccc(C)cc2)CCS(=O)(=O)N1Cc1cn(Cc2ccc(C)cc2)nn1 (stereo not drawn),-,-,-,0,0,-,-,-
O=C(COC(=O)c1ccc[nH]c1=O)Nc1ccc(S(=O)(=O)N2CCCC2)cc1,0,0,0,0,0,0,-,-
COc1ccc2c(/C=C/c3cc[n+](C)cc3)c[nH]c2c1,0,0,0,0,38.2,0,0,38.9
O=C(NC(CC1=CCCCC1)c1ccccc1)C(F)(F)F (stereo not drawn),-,0,-,0,0,-,-,-
O=C(CCc1ccccc1)N[C@H]1[C@@H](OC(=O)c2ccco2)CCC[C@]12C(=O)N(Cc1ccccc1)c1ccccc12,-,-,-,0,0,-,-,-
[2H]C(CCOS(N)(=O)=O)c1ccc(C(C)(C)C)cc1 (stereo not drawn),0,0,0,0,43,0,22,0
Nc1ccc2c(c1)OC1(CCCC1)O2,0,0,0,66,65,0,0,0
CC(=O)N(CCc1ccccc1)c1ccc2c(c1)C1CC2CCN1C(=O)OCc1ccccc1 (stereo not drawn),0,0,0,0,38,0,0,0
CC(C)C(=O)N1CCN(c2nc3ccc(Cl)cc3s2)CC1,0,0,0,0,0,0,-,-
O=C(COc1ccc(F)cc1Cl)Nc1nnc(-c2ccc(F)c(F)c2)o1,-,-,-,-,0,-,-,-
CNC1=C(N(C(C)=O)c2ccc(Br)cc2)C(=O)c2ccccc2C1=O,81,0,97,0,48,81,17,0
COC(=O)N1CCC2CC1c1c(Cl)cccc12 (stereo not drawn),0,0,0,0,0,0,-,-
CCOc1ccc(-c2cc(C(=O)OC)c3n(c2=O)CCC3)cc1,-,-,-,0,0,-,-,-
COc1ccc(COC(=O)C2=C(C)NC(=O)NC2c2ccc(F)cc2)cc1 (stereo not drawn),0,0,0,0,39.0,0,0,0
CC(=O)CC[C@@H]1CC[C@]2(CCCN(C(=O)C3CCCC3)C2)O1,-,-,-,0,0,-,-,-
CCc1c(-c2ccccc2OC)ncn1Cc1cccc(-c2ccccc2)c1,-,0,0,0,51.3,-,0,0
SMILES,NCOA1 inh,GalR3 antag,NR5A2 inv ag,SRC2 inh,COUP-TFII inh,NCOA3 inh,Gal4-VP16 ctr,NR2F2 inh conf
C[C@H](CO)N1C[C@H](C)[C@@H](CN(C)C(=O)C2CC2)OCc2cn(nn2)CCCC1=O,-,0,-,0,0,-,-,-
O[C@@H]1CN(Cc2ccc(-n3cccn3)cc2)CC[C@H]1N1CCN(c2ccccc2F)CC1,0,0,0,0,49,0,0,0
COc1ccc(-c2noc(CCCC(=O)Nc3ccc(C(N)=O)cc3)n2)cc1,0,0,0,65,55,0,39,0
COC(=O)c1cc(-c2ccc(-c3ccccc3)c(F)c2)c(=O)n2c1CCC2,-,-,-,0,0,-,-,-
Cc1ccc(-c2c(NC(=O)c3ccc(F)cc3)nc3ncccn23)cc1,-,-,-,0,0,-,-,-
O=[N+]([O-])c1ccc2nc(CNc3nc(N4CCOCC4)nc4c3ncn4-c3ccsc3)[nH]c2c1,-,-,-,-,58.3,-,28.3,48.1
CC(=O)c1cccc(NC(=O)c2cccc(S(=O)(=O)N3CCOCC3)c2)c1,0,0,0,0,0,0,-,-
c1ccc(-c2cc(CSc3nc4ccccc4[nH]3)on2)cc1,0,0,0,0,40,0,0,0
COC(=O)C1CN(CCc2ccccc2)CCS(=O)(=O)N1Cc1ccc(OC)cc1 (stereo not drawn),-,-,-,0,0,-,-,-
CCCC1CCC2(CC1)CCC2OC(=O)Nc1cccc(C(F)(F)F)c1 (stereo not drawn),-,-,-,-,0,-,-,-
CN(C)S(=O)(=O)c1cccc(C(=O)N/N=C\c2ccccc2)c1,-,-,-,0,0,-,-,-
COc1ccc2c(c1)/C(=C\c1cccc(/C=C3/C(=O)Nc4ccc(OC)cc43)n1)C(=O)N2,0,0,0,55,70,0,75,95
Cc1ccc2c(c1)[nH]c1c(N3CCN(Cc4ccccc4)CC3)ncnc12,0,0,0,0,67,0,0,40
NS(=O)(=O)c1cccc(NS(=O)(=O)c2cccc(C(F)(F)F)c2)c1,0,0,0,0,43.1,0,0,0
CC(C)C[C@H]1COc2cc(N3CCSCC3)ccc2S(=O)(=O)N1C,-,-,-,0,0,-,-,-
CCCCCCCCCCCCCCCCn1cc[n+](C)c1,0,0,0,0,47,0,0,49
O=[N+]([O-])c1ccc(N2CCCC2)nc1N1CCCC1,0,0,0,0,0,0,-,-
O=C(CSc1nnc(-c2cccnc2)n1-c1ccccc1)Nc1cccc2ccccc12,-,-,-,0,0,-,-,-
COCCNc1nc2c(c(=O)n(C)c(=O)n2C)n1Cc1cccc(C)c1,0,0,0,0,0,0,-,-
Cc1nc(C)c(-c2ccc(SCC(=O)Nc3cccc(F)c3)nn2)s1,0,0,0,0,46.8,0,0,0
COc1cc(NC(=O)c2ccccn2)ccc1NC(=O)c1ccccc1Cl,-,-,-,-,0,-,-,-
O=C(COC(=O)c1ccc[nH]c1=O)Nc1ccc(N2CCCCC2)cc1,0,0,0,87,86,0,77,71
CCC(=O)N(C1=C(NC(C)C)C(=O)c2ccccc2C1=O)C(C)C,0,0,0,0,0,0,-,-

# Compound activity from PubChem BioAssay.
